Measurements from PubChem BioAssay AID1578 (Sanford-Burnham Center for Chemical Genomics, 2009).
About 3,000 (1%) of roughly 290,000 compounds were called active. The entries come from a sample that favours actives as a whole. A number with no mark means an inactive call. Cut-off read from the data, not from the text of the source: active = inhibition mostly above about 36% (no sharp cut-off); inactive = mostly below about 34%.

Assay: inhibition of NOD1-driven NF-kB reporter – cell-based, luminescence, uHTS, primary screen (AID 1578);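 note: HEK-293T reporter cells stimulated with the NOD1 agonist gamma-tri-DAP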
Conditions: NOD1-driven NF-kB luciferase reporter cells, at 4 µM, active compounds read high
`CC(O)CNc1ncnc2cc(-c3ccc(F)cc3)sc12` (configuration not stated) gave an inhibition of -11.1%. For `O=C(NNC1=C(C(=O)C(F)(F)F)CCC1)c1cccc(O)c1`, the inhibition was -26.1%. `O=c1c2c(nc3cc(-c4ccccc4)[nH]n13)CCC2` gave an inhibition of -31.8%. In the case of `S=c1sc2c(Cl)ncnc2n1-c1ccccc1`, the inhibition is reported as 69.8% (active). With `CCN(CC)S(=O)(=O)c1ccc(F)cc1` the inhibition was 71.7% (active). For `COc1ccc2ccccc2c1/C=N\NC(=O)c1ccc(C)s1`, the inhibition was -3.2%. Work on `COC(=O)/C=C/c1ccc(-n2ccnc2)cc1` yielded an inhibition of -9.9%. Molecule `O=C(CCN1CCN(Cc2ccccc2)CC1)NNC(=O)Cc1ccc(Cl)c(Cl)c1` has an inhibition of -1.2%. `Cc1cc(-n2c(C)cc(C(=O)CN3C(=O)NC4(CCCC4)C3=O)c2C)no1` gave an inhibition of -20.6%. Work on `N#CC(=C1N=c2ccccc2=N1)c1c(O)[nH]c2ccccc12` yielded an inhibition of 20%. For `O=c1c(Cl)c(N2CCCCC2)cnn1-c1nc2ccccc2[nH]1`, the inhibition was 74.8% (active). `O=C(O)c1cccc(NC(=O)c2cccc(S(=O)(=O)N3CCc4ccccc43)c2)c1` gave an inhibition of 29.9%. Molecule `COc1ccc(NC(=O)c2ccccc2NS(=O)(=O)c2ccc(C)cc2)c([N+](=O)[O-])c1` has an inhibition of 58.5%. With `COc1ccc(/C=N/Nc2ccc(C(=O)O)cc2)cc1Br` the inhibition was 50.9% (active). In the case of `CCOc1cc2[nH]c(=O)n(CCCN3CCCC3=O)c(=O)c2cc1OCC`, the inhibition is reported as 0.4%. In the case of `O=C(NCc1ccccc1OC(F)(F)F)C1CCC(=O)N(CCc2ccccn2)C1` (configuration not stated), the inhibition is reported as -25.8%. `COc1cccc(C(C)NC(=S)NCc2ccc(F)cc2)c1` (configuration not stated) showed an inhibition of 20.3%. Work on `CCOC(=O)c1ccccc1NC(=O)c1c(F)c(F)c(F)c(F)c1F` yielded an inhibition of -18.5%. In the case of `COc1cccc(/C=C/c2ccc3cccc(O)c3n2)c1`, the inhibition is reported as 7.9%. In the case of `Cc1ccc(C(=O)COC(=O)c2cc(Cl)nc3ccccc23)cc1C`, the inhibition is reported as -37.6%. For `COc1ccc(-n2cc(CNC3CCC(O)CC3)c(-c3cccc(F)c3)n2)cc1` (configuration not stated), the inhibition was 51.1% (active). With `O=C(O)/C=C/C(=O)NC1CCS(=O)(=O)C1` (configuration not stated) the inhibition was 99.9% (active). `CN1C(CC(=O)Nc2ccc(Cl)cc2Cl)c2ccccc2CC1(C)C` (configuration not stated) showed an inhibition of 2.4%. In the case of `COc1ccc(CCNc2oc(COc3ccccc3F)nc2C#N)cc1OC`, the inhibition is reported as 21.4%. `CCOC(=O)C1CCN(C(=O)CN(c2cc(Cl)ccc2OC)S(=O)(=O)c2ccccc2)CC1` showed an inhibition of -33.5%. Work on `Cc1ccc(C)c(NC(=O)C2CCCN(S(=O)(=O)c3c(C)noc3/C=C/N(C)C)C2)c1` (configuration not stated) yielded an inhibition of -11.5%. `S=C(Nc1ccccc1)N1CCOCCOCCN(C(=S)Nc2ccccc2)CCOCCOCC1` gave an inhibition of -11%. `O=C(C1=C[C@@H](c2csc3ccccc23)C[C@@H](OCCCCO)O1)N1CCN(Cc2ccc3c(c2)OCO3)CC1` gave an inhibition of -7.2%. Molecule `CCOc1cccc(CNc2ccc(O)cc2)c1OCc1ccc(Cl)cc1Cl` has an inhibition of 7.6%. With `CCOc1cc(Br)c(Br)c(C=Nc2ccc(NC(C)=O)cc2)c1O` the inhibition was 78% (active). `O=C(NCc1nc(-c2ccc(C(F)(F)F)cc2)no1)Nc1ccc(F)cc1F` showed an inhibition of 3.8%. Molecule `CCN(CC)C(=O)Cn1cc(C(=O)C(=O)N2CCN(C)CC2)c2ccccc21` has an inhibition of -22.7%. Work on `Cc1ccc(CNC(=O)C2CCN(S(=O)(=O)c3ccc(Br)s3)CC2)cc1` yielded an inhibition of 16%. Molecule `CCCCn1c(Oc2ccc(C(=O)OC)cc2)nc2c1c(=O)n(C)c(=O)n2C` has an inhibition of 9.2%. In the case of `COc1ccc(C)cc1-n1nc2ccccc2n1`, the inhibition is reported as -40%. With `Cc1ccc(S(=O)(=O)N2CCN(c3ccnc4cc(Cl)ccc34)CC2)cc1` the inhibition was 16.3%. Molecule `CCOC(=O)C1(Cc2cccc(OC)c2)CCCN(C(=O)CCc2cccnc2)C1` (configuration not stated) has an inhibition of -50.3%. Molecule `Cc1ccc(C(=O)NNC2=Nc3cccc4cccc2c34)cc1` has an inhibition of 34%. Work on `C=CCOc1ccc(C(=O)/C=C2/C(=O)Nc3ccccc32)cc1` yielded an inhibition of 1.1%. `CCOc1ccc(S(=O)(=O)Nc2cc(F)ccc2F)c2cccnc12` gave an inhibition of -15.4%. Work on `O=C(Cc1c(O)c2ccccc2oc1=O)c1ccc(C(F)(F)F)cc1` yielded an inhibition of -10.7%. Molecule `COc1ccc(-c2cc(C(=O)N3CCN(S(=O)(=O)c4ccccc4)CC3)[nH]n2)cc1` has an inhibition of 4.3%. With `CCCN=C(C)c1c(-c2ccccc2)[nH]n(-c2nc3ccccc3s2)c1=O` the inhibition was 7.3%. For `CNC(=O)NC(=O)Cn1cnc2sc(-c3ccccc3)cc2c1=O`, the inhibition was 0.3%. In the case of `COc1ccc(CCNC(=O)C(=O)NCC2OCCN2C(=O)c2ccc(Cl)cc2)cc1OC` (configuration not stated), the inhibition is reported as -3.4%. Molecule `COc1cc(COc2ccc3c(C)c(CCC(=O)O)c(=O)oc3c2)cc(OC)c1OC` has an inhibition of -4.2%. In the case of `O=C1c2[nH]nc(-c3ccccc3O)c2C(c2ccc(F)cc2)N1Cc1ccco1` (configuration not stated), the inhibition is reported as 53.4% (active). Molecule `CCCC(=O)Nc1ccccc1NC(=O)c1ccc(OCC)cc1` has an inhibition of 2.3%. With `Cc1ccc2nc(NC(=O)c3ccccn3)sc2c1` the inhibition was 109% (active). With `CCOc1ccc(N(CC(=O)O)S(=O)(=O)c2ccc(F)cc2)cc1` the inhibition was 22.2%. With `O=C(O)c1cccc(N/N=C/c2ccc(-c3ccccc3)cc2)c1` the inhibition was 3.6%. For `O=C(N/N=C/C=C\c1ccccc1[N+](=O)[O-])c1ccncc1`, the inhibition was -7.4%. With `Cc1cc2oc(=O)cc(CN3CCOCC3)c2cc1Cl` the inhibition was 6.3%. Molecule `CCN(C(=O)COC(=O)CSc1ccc([N+](=O)[O-])cc1)C1CCS(=O)(=O)C1` (configuration not stated) has an inhibition of -23.6%. In the case of `Cc1cccc(OCc2nnc(SCc3nc4ccccc4c(=O)[nH]3)o2)c1`, the inhibition is reported as -16.2%. `CCc1nnc(NC(=O)c2ccc(NC(=O)C(C)C)cc2)s1` showed an inhibition of -39.9%. For `CN(Cc1cccs1)c1ncnc2sccc12`, the inhibition was 46.8% (active). For `O=[N+]([O-])c1cc2c(cc1/C=N/Nc1nc(Nc3ccccc3)nc(N3CCCCC3)n1)OCO2`, the inhibition was -23%. With `COC(=O)NC(=C(Cl)Cl)S(=O)(=O)c1ccccc1` the inhibition was 74.9% (active). `Cc1cccc(Cn2c(O)c(N=NC(=S)Nc3ccccc3F)c3ccccc32)c1` gave an inhibition of 14.6%. With `CNC(=O)c1c(NC(=O)c2cccc(C)c2)sc2c1CCC2` the inhibition was 109% (active). With `COc1ccc(-n2c(C)cc(C(=O)CCl)c2C)cc1` the inhibition was 39.1%. Work on `Cc1nc(C(=O)NCc2ccccc2)sc1C1(C)CC(c2cccc([N+](=O)[O-])c2)=NO1` (configuration not stated) yielded an inhibition of -0.1%. `CC1=CN2C(=N)/C(=C/c3ccco3)C(=O)N=C2S1` gave an inhibition of -63.4%. In the case of `CS(=O)(=O)N1CCN(C(=O)COc2ccc3ccccc3c2)CC1`, the inhibition is reported as 6.1%. Work on `CCC(C)[C@H](NC(=O)N1CCn2c1nc1ccccc12)C(=O)NCc1ccccc1` (some centres not stated) yielded an inhibition of -0.4%. For `O=C(CNC(=O)Cn1ccc2ccccc2c1=O)NCCCN1CCN(c2cccc(Cl)c2)CC1`, the inhibition was 9.9%. For `CCOC(=O)c1ccc(NC(=O)CN2C(=O)C(CC)SC(CC)C2=O)cc1` (configuration not stated), the inhibition was -15.5%. `COc1ccc(C2NC(=S)NC(O)(C(F)(F)F)C2C(=O)c2cccs2)cc1` (configuration not stated) gave an inhibition of -33.8%. `CC1=CN2C(=N)/C(=C/c3ccc(Sc4ccc(C)cc4)o3)C(=O)N=C2S1` showed an inhibition of -6.2%. Molecule `CC(=O)Nc1nc(C)c(-c2csc(Nc3cccc(C(C)=O)c3)n2)s1` has an inhibition of 3.5%. For `COc1cc(NC(=S)NCCCN2CCOCC2)c(OC)cc1NC(=O)c1ccco1`, the inhibition was -24.2%. For `CCc1ccc(C(C(=O)NC2CCCC2)N(C(=O)/C=C/C(=O)Nc2cc(C)on2)c2ccccc2C)cc1` (configuration not stated), the inhibition was 76.7% (active). `FCCCOc1ccc(-c2ccnc(-c3ccccc3)n2)cc1` showed an inhibition of -45.6%. For `CC(=O)N/C(N)=N/c1nc2cc(C)ccc2o1`, the inhibition was -10.1%. For `N#Cc1ccccc1NC(=O)COC(=O)c1ccc(F)cc1F`, the inhibition was 2.3%. In the case of `COCCN=C1OC(=O)N2C(=O)C3=C4[C@@H](C[C@H]5C(=O)N(c6ccccc6)C(=O)[C@H]5[C@H]4[C@@]12Cc1ccccc1)[C@H]1C(=O)N(c2ccccc2)C(=O)[C@H]1[C@H]3C`, the inhibition is reported as 4.5%. For `CC1CCCC(NC(=O)COC(=O)Cc2cn3ccsc3n2)C1C` (configuration not stated), the inhibition was 6.7%. With `CC(C)N1C(=O)/C(=C\c2nc3ccccc3c(=O)[nH]2)c2ccccc21` the inhibition was 105% (active). Work on `O=C(N/N=C/c1ccc([N+](=O)[O-])cc1)c1cc2ccccc2o1` yielded an inhibition of 2.4%. Molecule `CCc1ccc(-n2c(SCC(=O)N3CCC(C(=O)O)CC3)nnc2-c2ccncc2)cc1` has an inhibition of -31.9%. `CCC(=O)N1CCc2cc(S(=O)(=O)Nc3ccccc3C)ccc21` gave an inhibition of 3.4%. Molecule `CSc1ccc(/C=N/NC(=O)CNc2ccc3ccccc3c2)cc1` has an inhibition of -16.8%. Molecule `Cc1ccccc1C(=O)NC(=S)N(CCO)Cc1ccccc1` has an inhibition of -10.6%. With `COc1ccc(NC(=O)Nc2cccc3ccccc23)cc1S(N)(=O)=O` the inhibition was 25.8%. In the case of `COc1ccc(N(CC(=O)NCc2ccccc2)S(=O)(=O)c2c(C)nn(C)c2C)cc1`, the inhibition is reported as -15.5%. With `C=CCOc1ccc2ccccc2c1/C=N/O` the inhibition was -6.7%. `CCCNC(=O)c1cc(S(=O)(=O)N2CCc3ccccc32)cn1C` showed an inhibition of 30.1%. In the case of `Cc1ccc(C2=NNC3(CCOC(C)(C)C3)S2)cc1` (configuration not stated), the inhibition is reported as 74.5% (active). `Cc1ccc(CS(=O)(=O)CCC(=O)NCCN2CCCC2)cc1` showed an inhibition of -7.3%. `O=C(Nc1ccc(S(=O)(=O)N2CCCCCC2)cc1)c1ccc(Br)o1` showed an inhibition of 26.1%. With `CN(C)CCNc1ncnc2ccccc12` the inhibition was -20.6%. In the case of `Cc1ccc(CNc2nc(Cl)c(C#N)s2)cc1`, the inhibition is reported as 63.4% (active). `Clc1ccc(CN2CCc3c([nH]c4ccccc34)C2)cc1Cl` gave an inhibition of -1.2%. Molecule `Cc1ccc(S(=O)(=O)N(C)C)cc1NC(=O)C1CCCC1` has an inhibition of 18.4%. `COc1ccc(NS(=O)(=O)c2ccc3oc(SC)nc3c2)cc1` showed an inhibition of -2.9%. Molecule `Cn1nccc1C(=O)N1CCN(c2cccc(C(F)(F)F)c2)CC1` has an inhibition of -2.5%.
